Screening data (PubChem)
aSyn UTR act: Activators working through SNCA 5'UTR binding (MLPCN); AID 1814; alpha-synuclein 5'UTR reporter, activators screen; activity score, % (tested at 7.5 µM), hits read low; actives 7.1% (n = 300,000); in the data active = activity score below about -60%
Numbers without * were called inactive. A selection follows.

SMILES	aSyn UTR act
O=C(CCl)N(C/C=C/c1ccccc1)c1ccc2c(c1)OCCO2	-80.6*
O=c1c2ccccc2ncn1-c1ccc2c(c1)OCCO2	-110.7*
O=C(/C=C/c1ccc(OCCCF)cc1)Nc1ccnc(-c2ccncc2)n1	-209.3*
CN(C)c1ccc(NC(=O)c2ccc(Cn3cc([N+](=O)[O-])cn3)cc2)cc1	-72.9*
Cc1ccc(NC(=O)c2scc3c2CCCC3)cc1	-90.1*
Cc1[nH]nc2nc(SCC(=O)NCCC3=CCCCC3)n(-c3ccc(Br)cc3)c(=N)c12	74.5
C/C(=N\Nc1ccc([N+](=O)[O-])cc1)c1ccc(N)cc1	-101.1*
Nc1c(-c2ccccc2)n[nH]c1-c1ccccc1	-219.0*
COC(=O)c1sc(NC(=O)c2ccco2)nc1C	-69.0*
CCn1cc(Br)c(C(=O)Nc2cccc(Cl)c2)n1	-93.4*
Cc1cnc(C(=O)Nc2ccc3c(c2)CCC3)cn1	-136.5*
O=C(/C=C/c1ccc(Cl)cc1Cl)NC(=S)Nc1ccc(CN2CCOCC2)cc1	-71.1*
O=c1cc2[nH]c3ccccc3c(=O)n2nc1-c1ccccc1	-125.2*
COc1ccc(OC)c(Cc2nnc(CCC(=O)NC3CCCCCCC3)o2)c1	-118.2*
Cn1cc(/C=C2\SC(=O)N(c3ccccc3)C2=O)c2ccccc21	-217.3*
COc1cc(C(=O)Nc2nc3ccccc3[nH]2)cc(OC)c1OC	-75.6*
Cc1ccc(NC(=O)C(=O)NCCCN2CCCC2=O)cc1	-70.9*
Cc1csc(NC(=O)NCC2CCCC(CNC(=O)Nc3nc(C)cs3)C2)n1 (stereo not drawn)	-66.0*
CC(C)CC(=O)N/C(N)=N/c1nc2ccccc2o1	-159.6*
C[n+]1cn(/N=C/c2ccccc2)c2ccccc21	-86.9*
CCN(CC)CCNc1cc(C)nc2c1C(=O)C(=O)C=C2N1CCCCC1	81.4
O=C(Nc1nc(-c2ccc(-c3ccccc3)cc2)cs1)C1CCCO1 (stereo not drawn)	-64.8*
C/C(CC(=O)Nc1ccc(Cl)c(C(F)(F)F)c1)=N\NC(=O)c1ccccc1O	-82.1*
O=C(Nc1ncc(Cc2cccc(Cl)c2)s1)c1cccs1	-192.4*
O=C(COc1ccccc1F)N/N=C1\CCCc2ccccc21	-161.7*
SMILES	aSyn UTR act
COc1cc2ccccc2cc1C(=O)N/N=C/c1ccc2c(c1)OCO2	-163.5*
Cc1ccc(S(=O)(=O)N2CCCCC2CCNC(=O)C(=O)Nc2ccccc2F)cc1 (stereo not drawn)	-148.4*
Cc1cc(C)c(O)c(-c2cc(C(=O)Nc3cccnc3)[nH]n2)c1	-108.1*
O=C(NC(=O)c1ccc(F)cc1F)Nc1ccc(Cl)cc1	-158.7*
O=C(N/N=C/C(Br)=C/c1ccccc1)c1ccccc1F	-201.1*
O=C(COc1ccc(/C=N/NC(=O)c2ccncc2)cc1)Nc1ccccc1	-72.2*
O=C(c1cc2cc(Br)ccc2o1)N1CCCCC1	-146.3*
COc1ccc2nc(SCC(=O)c3ccco3)[nH]c2c1	-105.2*
CC(=O)c1ccc(Nc2ncnc3c2oc2ccccc23)cc1	-90.1*
COc1ccc(S(=O)(=O)n2ccc(-c3ccc4c(c3)CCC(C)(C)O4)n2)cc1	-103.4*
O=C(NC(=S)Nc1nc(-c2ccccc2)cs1)c1ccco1	-77.0*
Cc1cc(-c2ccc(Cl)s2)n[nH]1	-79.6*
Oc1ccccc1NCC(O)Cn1ccc2ccccc21 (stereo not drawn)	-112.5*
CN(C)c1ccc(C(=O)N/N=C/c2ccccn2)cc1	-84.7*
Fc1ccc(-c2cn3cc(C(F)(F)F)cc(Cl)c3n2)cc1	-101.3*
O=C(Nc1cc(N2CCCCC2)ncn1)c1ccc(F)cc1	-86.3*
c1ccc(CSc2nnc(SCc3ccccn3)s2)nc1	-118.4*
COc1ccc(NC(=O)c2ccc([N+](=O)[O-])o2)cc1	-319.6*
O=C(COC(=O)C1COc2ccccc2O1)NC(=O)NC1CCCC1 (stereo not drawn)	-72.5*
CCOc1ccc(NC(=S)Nc2cccc3cnccc23)cc1	-89.1*
COc1cc2c(cc1NC(=O)COC(=O)[C@@H](NC(=O)c1ccccc1F)C(C)C)oc1ccccc12	-85.0*
COc1cccc(-n2cc3c(=O)n(C)c(=O)n(C)c3c2)c1	-86.3*
CCCC(=O)Nc1ccc(-c2nc3ncccc3o2)cc1	-181.2*
COc1cccc(Nc2ncnc3c2cnn3-c2cccc(C)c2)c1	-137.1*
CN(C)CCNC(=O)c1cc2c(s1)-c1ccc(Cl)cc1SC2	100.5
SMILES	aSyn UTR act
O=C(/C=C/c1ccccc1)NC(=O)c1ccccc1O	-157.1*
N#C/C(=N\Nc1ccccc1)C(=N)N1CCCCCC1	-170.9*
CN(C)S(=O)(=O)c1ccc(C(=O)Nc2ccc3c(c2)CCC3)cc1	-92.9*
CC1CCc2nc(NC(=O)CN3CCOCC3)sc2C1 (stereo not drawn)	-91.9*
Cc1cccc(-n2c(N)cc(=O)[nH]c2=S)c1	-214.5*
O=C(CNC(=S)NC(=O)c1ccco1)c1ccccc1	-79.7*
COc1cccc(C(=O)Nc2ccc(-c3nc4ccccc4o3)c(O)c2)c1	-115.3*
COc1cc(C(=O)Nc2cc3c(cc2N2CCCCC2)n(C)c(=O)n3C)cc(OC)c1OC	-79.2*
Cc1ccc(-c2cc(-c3cccc(F)c3)n[nH]2)c(O)c1	-153.9*
COc1nc(Nc2nc3ccccc3c(=O)[nH]2)nc2ccc(C)cc12	89.9
O=C(Nc1ccccc1)c1cnc2ccccc2n1	-116.0*
COc1ccc(NC(=O)Nc2ccc3nccnc3c2)cc1	-122.1*
COC(=O)c1cc(C(=O)Nc2nc3ccccc3[nH]2)cc([N+](=O)[O-])c1	-161.6*
O=C(/C=C/c1ccc(-c2ccc(F)cc2)o1)N1CCCC1	-127.2*
COc1ccc(CCn2c(=N)c(C(=O)NCc3ccco3)cc3c(=O)n4ccccc4nc32)cc1	-72.8*
CCn1cc(Br)c(C(=O)Nc2ccc(Cl)c(Cl)c2)n1	-151.3*
O=C(CSc1ccccc1)Nc1ccc(N2CCOCC2)c(F)c1	-99.4*
CC1CCN(C(=S)Nc2ccc(SC(F)F)cc2)CC1	-142.6*
Cc1ccc(NC(=O)c2ocnc2C)cc1Cl	-239.6*
CC1SCC(NC(=O)c2ccc(Cl)cc2)CS1 (stereo not drawn)	-110.9*
Cc1ccc(-c2nnc(-c3ccc4c(c3)OCO4)o2)cc1	-116.1*
O=C(O)c1ccc(-c2nc(-c3ccc(Cl)c(Cl)c3)cs2)cc1	-100.2*
O=C(NC1=NCCS1)c1ccc(Cl)cc1	-180.5*
COc1ccc(CNC(=O)Cn2cccc2C(=O)c2ccccc2)cc1	-68.8*
COc1ccc(Nc2nc(-c3cccnc3)cs2)c(OC)c1	-175.2*
SMILES	aSyn UTR act
O=C(Nc1ccc2c(c1)CCCN2C(=O)c1ccco1)c1cc([N+](=O)[O-])ccc1Cl	-94.0*
c1ccc2c(c1)oc1c(Nc3ccc4c(c3)OCO4)ncnc12	-107.5*
Brc1ccccc1C1=Nn2c(nnc2-c2ccccc2)SC1	57.5
CC(=O)Nc1cccc(Oc2ccc(-c3noc(C)n3)cc2)c1	-193.6*
c1ccc2[nH]c(SCc3cscn3)nc2c1	-104.3*
Cc1onc(NC(=O)c2ccc(Cl)cc2Cl)c1Br	-145.0*
CCSc1cnn(-c2ccccc2)c(=O)c1Cl	-92.5*
COc1ccccc1N1CCN(/N=C/c2cccc(OC)c2O)CC1	-67.3*
CCCc1ccc(OCc2ccc(C(=O)N3CCSCC3)o2)cc1	-147.7*
C=CCNc1nc(N)c([N+](=O)[O-])c(N2CCCCCC2)n1	69.3
Cc1ccnc2nc(C(=O)Nc3cc(Cl)ccc3N3CCOCC3)nn12	-77.0*
Cc1ccc(NC(=O)CSc2ccc(C(N)=O)cc2[N+](=O)[O-])cc1	-66.8*
CCn1c(SCC(=O)Nc2ccc(C)cc2)nc(O)cc1=O	-70.6*
Cc1c(NC(=O)c2ccc(-c3ccccc3)cc2)cccc1C(=O)O	-85.3*
OC1c2cc(Br)ccc2N=C2CCCN21 (stereo not drawn)	-87.6*
O=C(/C=C/c1ccc(Cl)cc1Cl)NC(=S)Nc1ccccn1	-223.9*
CCCCOc1ccc(NC(=O)c2cnc(C)cn2)cc1	-112.9*
CC1CCN(c2oc(-c3ccccc3Cl)nc2C#N)CC1	-144.1*
